Each structure is given as a SMILES string. Values joined by “and” are separate entries in the source; they are usually repeats but may differ in a detail not shown here. Equal entries are not always repeated.

Sequence of C-X-C chemokine receptor type 6 (Homo sapiens) (O00574 whole entry, looked up): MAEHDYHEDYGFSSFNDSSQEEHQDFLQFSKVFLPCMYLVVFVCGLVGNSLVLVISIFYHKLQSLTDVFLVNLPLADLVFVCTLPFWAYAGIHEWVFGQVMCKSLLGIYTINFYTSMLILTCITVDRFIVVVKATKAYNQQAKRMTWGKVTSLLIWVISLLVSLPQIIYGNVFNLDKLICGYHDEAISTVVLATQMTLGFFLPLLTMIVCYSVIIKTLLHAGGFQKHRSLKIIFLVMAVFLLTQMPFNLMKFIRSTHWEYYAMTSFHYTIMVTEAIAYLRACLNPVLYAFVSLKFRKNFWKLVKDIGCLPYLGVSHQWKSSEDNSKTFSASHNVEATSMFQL

The test concerns the target C-X-C chemokine receptor type 6 (Homo sapiens) (UniProt O00574). Nature of the test: APJ beta-arrestin recruitment blockade alongside CXCR6 – cell-based, DiscoveRx, panel, CHO-K1, counter-screen for CXCR6 antagonist project, SAR follow-up (AID 651598). The following applies: CHO-K1 PathHunter beta-arrestin luminescence, antagonist mode; run 2, at 80 µM (top of the series). For orientation: Activated receptors often draw arrestin, which recruitment assays turn into a signal.
By inhibition is commonly meant the percentage by which the read-out fell short of the control. Low readings indicate a response near the control, high ones a response far below the control. `COc1cc(C(=O)NC2CC3CCCC(C2)N3CC(=O)Nc2ccccc2)cc(OC)c1OC` (stereo not drawn): the inhibition was 88.2% and 52.1% and 24.9%.

Turning to `COc1cc(C(=O)NC2CC3CCC(C2)N3CC(=O)Nc2ccccc2)cc(OC)c1OC` (stereo not drawn), the inhibition is 48.5% and 18.7%. In turn, `COc1cc(C(=O)NC2CCN(CC(=O)Nc3ccccc3)CC2)cc(OC)c1OC` came in with an inhibition of 25.1%.

Values taken from PubChem BioAssay AID651598 (Sanford-Burnham Center for Chemical Genomics, 2012).
